The whole screen tested about 190,000 compounds, of which about 1,600 (0.84%) were called active.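 How the source made its calls: active means inhibition above a set limit, derived from the sample mean plus 3 SD (cut at about 45% in these data); inconclusive means one replicate passes the limit while the other fails; inactive means the rest.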 The full list was thinned out, with actives kept by preference.
assay: APP 5'UTR translational reporter suppression – APP 5'UTR luciferase, SH-SY5Y cells, primary screen (AID 1285); conditions: SH-SY5Y APP 5'UTR-luciferase reporter, luminescence; at 2 µM; hits give high values

inhibition, inactive:
O=C(CCC(=O)c1cccs1)NC1CCCCCC1 -18.6%
OCCC1CN(Cc2ccc3nsnc3c2)CCN1C1CCCC1 (stereo unspecified) -9.3%
CCOC(=O)c1cnc(-n2nc(C)cc2C)nc1Nc1cccc(C(C)=O)c1 -11.9%
COc1cc(OC)cc(C(=O)N[C@H](C(=O)OCC(=O)NC(C)c2ccccc2)C(C)C)c1 (stereo partly specified) 14.5%
COCCn1c(C)cc(C2=NNC(=Nc3ccc(F)cc3)SC2)c1C -82.3%
N=C1/C(=C/c2cccn2-c2cccc([N+](=O)[O-])c2)C(=O)N=C2SC=CN12 17.8%
O=C(Nc1ccccc1Cl)c1ccc2nsnc2c1 -80.7%
CCN(CC)S(=O)(=O)c1ccc(Cl)c(NC(=O)c2ccncc2)c1 17.9%
O=C(Nc1ccc2c(c1)OCO2)c1sc2cc(Cl)ccc2c1Cl -85%
CC(C)(O)C#Cc1ncc(C(F)(F)F)cc1Cl -2.7%
C/C(Cn1nnc2ccccc21)=N\OC(=O)c1cc(F)c(F)cc1Cl -4.6%
O=C(COc1ccc(NC(=O)c2ccccc2[N+](=O)[O-])cc1)c1ccc(F)cc1 -3.2%
CCOc1ccccc1C(=O)NCc1ccco1 -2.6%
CCN(CC)S(=O)(=O)c1ccc(N2CCCC2)c(NS(=O)(=O)c2cccs2)c1 7.7%
N=c1c2c(-c3ccccc3)c(-c3ccccc3)oc2ncn1Cc1ccco1 -10.8%
O=C(CSc1ncn[nH]1)Nc1nsc(-c2ccccc2)n1 -2.5%
O=C(CN1CCN(S(=O)(=O)c2ccc(F)cc2)CC1)Nc1ccccc1F -2%
Cc1cc(C)c(S(=O)(=O)N2CCOCC2)cc1C 10.3%
CCN(CC)CCCSc1nc2ccccc2s1 -15.1%
CC(C)c1nc2ccc(C(=O)O)cc2[nH]1 -1.3%
O=C(CSc1nc2ccc(Nc3nc(N4CCOCC4)nc(N4CCOCC4)n3)cc2s1)NCc1ccco1 -2.6%
COC(=O)CSc1ncnc2c1cnn2-c1ccc(C)cc1C -3.9%
CCOC(=O)c1[nH]c2c(c1C)C(=O)CC(c1ccc(N(C)C)cc1)C2 (stereo unspecified) -13.3%
Nc1nonc1-c1nc2ccccc2n1Cc1ccc(F)cc1 -0.7%
COc1ccc(Cl)cc1NC(=O)NC(C)C(C)(C)C (stereo unspecified) -0.1%
O=C(Nc1ccnc(-c2ccncc2)n1)c1cccs1 5.8%
Cc1[nH]c2ccccc2c1-c1ccc(Cl)nn1 5.5%
O=c1[nH]n(-c2cccc(Cl)c2)c2ncccc12 -4.8%
CN(NC(=O)c1ccccc1)c1nc2ccccc2nc1C(F)(F)F -3.6%
C=CCc1ccc(OCC(O)CN2CCN(Cc3ccccc3)CC2)c(OC)c1 (stereo unspecified) -8.6%
CSCC[C@H](NC(=O)NC1CCCC1)C(=O)O 20.9%
CCn1c2ccccc2c2cc(CC(N)=O)ccc21 15%
COc1cc2nc(CN(C)Cc3ccc(F)cc3)[nH]c(=O)c2cc1OC -10.3%
Cc1cccc(N2C(=O)SC(SC(=Nc3ccccc3)Nc3ccccc3)C2=O)c1 (stereo unspecified) -14.2%
COc1ccc(N2C(=O)CC(SC(C)C)C2=O)cc1 (stereo unspecified) -20.2%
COc1ccc(NC(=O)COC(=O)CNC(=O)C2CCCCC2)cc1 -10.5%
COc1cc2c(cc1OC)CN(C(=O)c1cc(=O)c3ccccc3o1)CC2 13.7%
CCN(CC)C(=O)N(CC)Cc1ccccc1 -8.7%
CCOc1ccc(CCNC(=O)C2=C(C)C(=O)OC23CCC(C)CC3)cc1OCC (stereo unspecified) -9.6%
CN1CCCN(C(=O)C2CCCCC2)CC1 4.4%
Cc1cccc(-n2c(C)cc(/C=N\NC(=O)c3cccs3)c2C)c1 -62.9%
CSc1nc(C)cc(SC(C(C)=O)C(=O)Nc2ccccc2)n1 (stereo unspecified) -17.5%
Cc1ccc(C(=O)NN(CCC#N)C2=NS(=O)(=O)c3ccccc32)cc1 -1.1%
CCOc1ccc(NC(=O)COc2ccc(C(=O)NC3CCCc4ccccc43)cc2OC)cc1 (stereo unspecified) -14.3%
O=C(NNc1ccccn1)c1ccc(Cl)nc1 9.8%
CCOc1cc(CNn2c(C)nnc2SCC(=O)NC(C)(C)C)ccc1OCC(=O)NC(C)(C)C 21.4%
Cc1ccc(CC2S/C(=C(/C#N)C(=O)N3CCOCC3)N(c3ccccc3)C2=O)cc1 (stereo unspecified) -2.7%
Cc1ccc(OCC(=O)N/N=C\c2ccco2)c(C)c1 -0.4%
C=CCN1C2CCCC1CC(NC(=S)Nc1cccc(OC)c1)C2 (stereo unspecified) -2.4%
CCOc1ccc(Br)cc1S(=O)(=O)Nc1cccc(S(=O)(=O)N(CC)CC)c1 -7%
COC(=O)c1cc2c(ccn2C)n1C -10.6%
COC(=O)CSc1nc(C2CC2)nc2ccccc12 -12.5%
O=C(CSc1nnc(-c2cccnc2)n1CCc1ccccc1)NCc1ccccc1 4.7%
COC(=O)CNC(=O)c1ccccc1F -10.5%
Cc1ccc(CCN2CC(C(=O)O)CC2=O)cc1 (stereo unspecified) -6.2%
O=C(Cn1ncc(N2CCCC2)c(Br)c1=O)c1ccc(Cl)cc1 -71.1%
COc1cccc(/C=N\NC(=O)C2=NNC(=O)C2C)c1O (stereo unspecified) -73.4%
O=C(c1snnc1-c1ccccc1)N1CCOCC1 -16.4%
Cc1[nH]c2ccccc2c1/C=N\NC(=O)Cn1nnc(-c2ccccc2)n1 -1.1%
CCn1c(CNC(=O)c2ccco2)nnc1SCC(=O)Nc1cccc(F)c1 -10%
O=C(CC(NC(=O)c1ccccc1)c1ccccc1)Nc1ccc(F)c(F)c1 (stereo unspecified) 24.2%
COc1ccc(N2CCN(C(=O)c3ccc4c(Cl)c5c(nc4c3)CCCC5)CC2)cc1 -5.5%
COC(=O)C1=C(C)NC(=O)CC1c1ccccc1OC (stereo unspecified) -15.8%
CCOc1ccc(C2C(C(=O)NC)=C(C)Nc3nc4ccccc4n32)cc1OC (stereo unspecified) 11.5%
COc1ccc(C(=O)Nc2ccc(F)cc2F)cc1 -131%
CCCn1c(NC(=O)C23CC4CC(CC(O)(C4)C2)C3)nc2ccccc21 9%
Oc1ccc(/C=N/N(Cc2ccccc2)c2ccccc2)cc1 -13.4%
CCn1c(Cc2ccccc2)nnc1SCC(=O)Nc1ccccc1 -1.3%
Clc1ccc(CN2CCN(/N=C/c3cccnc3)CC2)cc1 -6.8%
Cc1ccc(NC(=O)OCc2cncs2)cc1 -41.4%
O=C(NC(=S)Nc1ccc2oc(=O)ccc2c1)c1ccc(-c2cccc(Cl)c2Cl)o1 2.2%
Cc1ccc(CNC(=O)C2CC(=O)N(C3CCCCCCC3)C2)cc1 (stereo unspecified) -17.8%
Cc1ccc(-c2noc(CCC(N)=O)n2)cc1 5.2%
CCOC(=O)N1CCN(C(=O)CSc2ccc(Cl)cc2)CC1 5%
O=c1c2cc3c(=O)n(CC4CCCO4)c(=O)c3cc2c(=O)n1CC1CCCO1 (stereo unspecified) -21.8%
Cc1nc2ccc(C(=O)O)cc2[nH]1 4.6%
Oc1c(CN2CCN(c3ccc(F)cc3)CC2)cc(Cl)c2cccnc12 8.7%
CCOc1ccc(-n2c(O)c(/C=N/Nc3nnc(C)c(=O)[nH]3)c3ccccc3c2=O)cc1 -5.3%
Cc1cc(N/N=C/c2ccccc2F)c2ccccc2n1 -7.2%
COc1ccc(NC(=S)Nc2ccccc2Cl)cn1 -6.6%
C/C(=C\c1ccccc1)C1NC(=O)c2c(sc3c2CCCC3)N1 (stereo unspecified) 14.6%

inhibition, active:
CC(=O)Nc1ccc(Nc2c3ccccc3nc3ccccc23)cc1 92.3%
CCOc1cccc(-n2nnnc2-c2ccc(OC)cc2)c1 65.8%
CCOC(=O)C1=C(c2ccc(OC)cc2)C(=O)c2ccccc2C1=O 59.6%
COc1ccccc1C1C2=C(COC2=O)Nc2cc3c(cc21)OCO3 (stereo unspecified) 94.5%
Cc1nn(C)cc1/C=N/NC(=O)c1sc2ccccc2c1Cl 55.6%
CCCN=C1NC(=O)C(CC(=O)NCCc2ccc(OC)c(OC)c2)S1 (stereo unspecified) 74.7%
COc1cccc(/C=N/NC(=O)c2[nH]nc3c2CCc2ccccc2-3)c1O 79.7%
CC(C)(C)NC(=O)NC(=O)COC(=O)CCC1CCCCC1 61.5%
O=C(Nc1ccccc1)c1ccc2c(c1)OCO2 58.8%
O=c1cc(-c2ccccc2)[nH]c2cc(F)ccc12 89.6%
N=c1c2c(-c3ccccc3)c(-c3ccccc3)n(Cc3ccccc3)c2ncn1CCCO 77.3%
COC(=O)/C=C\C(=O)Nc1cccc([N+](=O)[O-])c1 65%
Nc1nnc(SCC(=O)OCc2ccc(Cl)c(Cl)c2)s1 86.8%
CC(C)(C)c1ccc(Oc2ccc(N)cc2)cc1 84.4%
N#CC1=C(N)Oc2c(sc3ccccc23)C1c1ccco1 (stereo unspecified) 56.2%
Clc1cccc(CN2COc3c(cc(Cl)c4cccnc34)C2)c1 74.6%
CCOC(=O)c1c(C)[nH]c2c1-c1ccccc1C(=O)C2=O 95.9%
COc1ccc(CS(=O)/C(Cl)=C(/Cl)C(=O)Nc2ccc(OC)nc2)cc1 (stereo unspecified) 94%
CCOC(=O)N1CCN(C(=O)COc2ccc(Cl)cc2C)CC1 49.2%
CN(C)c1ccc(Nc2c3c4c(cccc4n(C)c2=O)C(=O)c2ccccc2-3)cc1 55.2%

From PubChem BioAssay AID1285 (Columbia University Molecular Screening Center, 2008)
